Source: PubChem (The Scripps Research Institute Molecular Screening Center)
Most compounds without a hit are left out; they make up all but 2.4% or so of the library.
CHO-K1 Ca antag: M1 antagonist counterscreen hit in parental CHO-K1 cells. 360,000 compounds, 0.6% hits. AID 602250. inhibition, % at 3 µM. ATP-induced calcium, Fluo-8 fluorescence;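 active = inhibition above a per-plate cutoff, the plate's mean sample inhibition plus 3 SD, cut at about 24% in these data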
M1 PAM: human M1 muscarinic receptor positive allosteric modulators, primary screen, CHO-K1 cells, Fluo-8 calcium fluorescence, 1536-well; CHO-K1 hM1, ACh EC20; 0% = ACh EC20, 100% = maximal ACh; activation, % at 3 µM; 360,000 compounds, 0.088% hits; in the data active = activation above about 19%, passing the limit was not always enough
Target sequence (P11229 whole entry, looked up): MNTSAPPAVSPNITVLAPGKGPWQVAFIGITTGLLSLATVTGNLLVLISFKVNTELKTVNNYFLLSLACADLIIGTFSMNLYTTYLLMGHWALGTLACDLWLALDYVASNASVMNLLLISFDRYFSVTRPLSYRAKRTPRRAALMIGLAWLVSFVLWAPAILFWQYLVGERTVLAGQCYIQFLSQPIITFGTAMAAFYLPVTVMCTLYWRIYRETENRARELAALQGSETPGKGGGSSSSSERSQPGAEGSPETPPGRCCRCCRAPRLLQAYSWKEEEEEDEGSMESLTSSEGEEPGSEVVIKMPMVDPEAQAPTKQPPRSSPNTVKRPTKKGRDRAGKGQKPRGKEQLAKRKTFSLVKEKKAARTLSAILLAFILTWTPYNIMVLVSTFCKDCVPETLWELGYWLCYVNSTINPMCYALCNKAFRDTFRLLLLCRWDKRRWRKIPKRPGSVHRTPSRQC
CHRM1 antagonist: human M1 muscarinic receptor antagonists, primary screen, CHO-K1 cells, Fluo-8 calcium fluorescence, 1536-well. Muscarinic acetylcholine receptor M1 (Homo sapiens), P11229. inhibition, % at 3 µM. AID 588852, 2011. 360,000 compounds, 1.3% hits. CHO-K1 hM1, ACh EC80 antagonist;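 active = percent inhibition above its own plate's cutoff, namely the mean of that plate's compound wells plus 3 SD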;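 note: peak over basal fluorescence ratio during 140 s after agonist addition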
M1 ag parental: counter-screen for M1 agonists: effect in parental CHO-K1 cells. Fluo-8 calcium fluorescence; scaled to maximal ATP response, vehicle zero. AID 602248, 2012. 360,000 compounds, 0.48% hits. activation, % at 3 µM; in the data active = activation above about 15%;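 note: untransfected CHO-K1 host cells lacking M1 receptor as counterscreen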
CHO-K1 Ca PAM: nonselective calcium activators in parental CHO-K1 cells, primary screen, counter-screen for M1 PAM project, cell-based, Fluo-8 calcium fluorescence, full deck, 1536-well; ATP EC20; 0% at ATP EC20, 100% at ATP max; activation, % at 3 µM; 360,000 compounds, 0.02% hits;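 active = activation above the run cutoff, the mean activation of all test compounds plus 3 SD, cut at about 40% in these data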;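 note: peak over basal fluorescence ratio in a 140 s read after ATP addition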
M1 ag: human M1 muscarinic receptor agonists, primary screen, Fluo-8 calcium fluorescence, CHO-K1 cells, HTS | Muscarinic acetylcholine receptor M1 (Homo sapiens), P11229 | 360,000 compounds, 0.33% hits | activation, % at 3 µM | CHO-K1 hM1, agonist mode; 0% DMSO, 100% acetylcholine EC100;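 active = activation above the run's mean compound activation plus 3 SD, cut at about 16% in these data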;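 note: peak over basal fluorescence ratio within a 140 s kinetic read after compound addition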
Numbers stand for hits.

CCCn1c(SC(C)C(=O)NC2CC2)nnc1-c1ccncc1 (stereo not given) was read as CHO-K1 Ca antag inactive, M1 PAM inactive, CHRM1 antagonist inactive, M1 ag parental inactive, CHO-K1 Ca PAM inactive and M1 ag inactive.
CCOc1ccccc1-n1c(SC(C)C(=O)NCC2CCCO2)nc2ccccc2c1=O (stereo not given) was read as CHO-K1 Ca antag inactive, M1 PAM inactive, CHRM1 antagonist inactive, M1 ag parental inactive, CHO-K1 Ca PAM inactive and M1 ag 30.
C/C(=N\NC(=S)NC(C)C)c1ccc(Cl)s1 was read as CHO-K1 Ca antag inactive, M1 PAM inactive, CHRM1 antagonist 80.9, M1 ag parental inactive, CHO-K1 Ca PAM inactive and M1 ag inactive.
`O=C(c1cc(-c2ccncc2)nc2ccc(Cl)cc12)N1CCN(Cc2ccc3c(c2)OCO3)CC1` gave CHO-K1 Ca antag inactive, M1 PAM inactive, CHRM1 antagonist inactive, M1 ag parental inactive, CHO-K1 Ca PAM inactive and M1 ag inactive.
For CCN(CC)S(=O)(=O)c1ccc(N2CCCC2)c(NC(=O)Cc2c(F)cccc2Cl)c1 the results were CHO-K1 Ca antag inactive, M1 PAM inactive, CHRM1 antagonist inactive, M1 ag parental inactive, CHO-K1 Ca PAM inactive and M1 ag inactive.
For CC(O)c1nc2ccccc2n1C/C=C/c1ccccc1 (stereo not given) the results were CHO-K1 Ca antag inactive, M1 PAM inactive, CHRM1 antagonist inactive, M1 ag parental inactive, CHO-K1 Ca PAM inactive and M1 ag inactive.
Screening COc1cc(OC)c(OC)cc1CNCCSc1nnnn1C returned CHO-K1 Ca antag inactive, M1 PAM inactive, CHRM1 antagonist inactive, M1 ag parental 18.8, CHO-K1 Ca PAM inactive and M1 ag inactive.
`CC(=O)Nc1ccc(S(=O)(=O)Oc2ccc(/C=N/NC(=O)c3ccc(Cl)cc3)cc2)cc1` gave CHO-K1 Ca antag inactive, M1 PAM inactive, CHRM1 antagonist inactive, M1 ag parental inactive, CHO-K1 Ca PAM inactive and M1 ag inactive.
For COCCNC(=O)c1ccc(N2CC3CC(C2)c2cccc(=O)n2C3)c(NC(=O)c2ccccc2Cl)c1 (stereo not given) the results were CHO-K1 Ca antag inactive, M1 PAM inactive, CHRM1 antagonist inactive, M1 ag parental inactive, CHO-K1 Ca PAM inactive and M1 ag 26.
`CCN1CCN(C2CCCCC2NS(=O)(=O)c2ccccc2)CC1` (stereo not given) gave CHO-K1 Ca antag inactive, M1 PAM inactive, CHRM1 antagonist 34.1, M1 ag parental inactive, CHO-K1 Ca PAM inactive and M1 ag inactive.
CCCCN1CC(C)(C)[C@H](CC(=O)NC)C1=O was read as CHO-K1 Ca antag inactive, M1 PAM inactive, CHRM1 antagonist inactive, M1 ag parental inactive, CHO-K1 Ca PAM inactive and M1 ag inactive.
Screening COc1cccc(S(=O)(=O)N(C)C[C@@H]2Oc3ncc(C#CCN(C)C)cc3C(=O)N([C@H](C)CO)C[C@H]2C)c1 returned CHO-K1 Ca antag inactive, M1 PAM inactive, CHRM1 antagonist 48.7, M1 ag parental inactive, CHO-K1 Ca PAM inactive and M1 ag inactive.
For CCC(=O)Nc1cccc(NC(=S)NC(=O)Cc2ccccc2)c1 the results were CHO-K1 Ca antag inactive, M1 PAM inactive, CHRM1 antagonist inactive, M1 ag parental inactive, CHO-K1 Ca PAM inactive and M1 ag inactive.
Screening CCOC(=O)C1CCCN(C(=O)c2cc(Cl)ccc2Cl)C1 (stereo not given) returned CHO-K1 Ca antag inactive, M1 PAM inactive, CHRM1 antagonist inactive, M1 ag parental inactive, CHO-K1 Ca PAM inactive and M1 ag 18.7.
O=C(c1ccc(COc2ccc3ccccc3c2)o1)N1N=C(C(F)F)CC1(O)C(F)F (stereo not given) was read as CHO-K1 Ca antag inactive, M1 PAM inactive, CHRM1 antagonist 56, M1 ag parental inactive, CHO-K1 Ca PAM inactive and M1 ag inactive.
For Cn1cc(CN2CCN(c3ccccc3)CC2)c2ccccc21 the results were CHO-K1 Ca antag inactive, M1 PAM inactive, CHRM1 antagonist 31, M1 ag parental inactive, CHO-K1 Ca PAM inactive and M1 ag inactive.
